Z-score data for 94 compounds are collected here from PubChem BioAssay AID1628 (Sanford-Burnham Center for Chemical Genomics, 2009).

The whole screen tested about 190,000 compounds, of which about 930 (0.49%) were called active.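 The calls were made as follows: active = z-score of insulin promoter reporter brightness in nuclei below -3 at 5 µM, with at least 500 cells counted; inconclusive = wells with under 500 cells, flagged as toxic or sparse; inactive = the rest.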 Some of the results follow. Measured potencies and affinities stand elsewhere.

This experiment can be described thus: decrease of insulin promoter-GFP reporter – imaging, high-content screening, mouse beta cells (AID 1628). The following applies: MIN6 insulin promoter GFP reporter, at 5 µM, active compounds read low.
Turning to `O=C(NN=C1CCN(Cc2ccccc2)CC1)c1cccc(S(=O)(=O)Nc2ccccc2Cl)c1`, the z-score is 3.03 (inactive). The figure for `CC(=O)c1c(C)[nH]c(C(=O)OCC(=O)Nc2ccc(Cl)cc2[N+](=O)[O-])c1C` is -3.98 (active); for `N#CC(C#N)=C1C=C2C=C(N3CCOCC3)CCC2CC1` (centres undefined) it is 15.6 (inactive).

Take `O=C(CNC(=O)c1cccc(F)c1)N/N=C/c1cc(Br)ccc1OC(=O)/C=C/c1ccco1`: the z-score is -8.62 (active). The figure for `CC(C)C1S/C(=N/N=C/c2ccco2)NC1=O` (centres undefined) is 3.25 (inactive); for `COc1ccc(C(=O)Nc2ccc(S(=O)(=O)Nc3nccnc3OC)cc2)cc1OC` it is -3.5 (active). Regarding `Cc1cc(N2CCCC2)ccc1/C=C1\NC(=S)N(C)C1=O`, the z-score is 10.4 (inactive). As for `C/C(N)=C(/C#N)C(=O)CSc1nnnn1-c1ccc(C)cc1C`, the z-score was -3.38 (active). `CC1(C)OC(=O)N(CC(=O)Nc2cccc(C(F)(F)F)c2)C1(C)O` (centres undefined): the z-score is 0.44 (inactive). Regarding `Cc1nn(-c2ccccc2)c(C)c1NC(=O)CCl`, the z-score was 3.88 (inactive). Turning to `CCCCCOC(=O)C1=C(C)Nc2nnnn2C1c1ccc(OC)c(OC)c1OC` (centres undefined), the z-score was 3.26 (inactive). For `O=Cc1sc(Nc2ccccc2)nc1Cl`, the z-score is 3.66 (inactive). Consider `COc1ccc(C2C(C(C)=O)=C(C)N=c3s/c(=C\c4cc(C)n(C)c4C)c(=O)n32)c(OC)c1` (centres undefined), for which the z-score is 8.76 (inactive). For `CN(C)c1ccc(/C=C2\SC(=S)N(Nc3ncc(C(F)(F)F)cc3Cl)C2=O)cc1`, the z-score is 4.86 (inactive). As to `Cc1ccc(CN2CCN(/N=C/C=C/c3ccccc3[N+](=O)[O-])CC2)cc1`, the z-score was -4.13 (active).

In the case of `COc1cccc(NC(=O)N2CCCC2C(=O)NC(C)C)c1` (centres undefined), the z-score was -5.72 (active). Take `C=CCN1C=CC(=CC=C(C#N)C#N)C=C1`: the z-score was 3.27 (inactive).

In the case of `CCOc1ccc2[nH]c(=O)c(CN(CCc3ccccc3)C(=O)N3CCOCC3)cc2c1`, the z-score was 5.49 (inactive). As to `COc1ccc(CN=Cc2[nH]c3ccc(Br)c(Cl)c3c2O)cc1`, the z-score is 8.49 (inactive). Regarding `Cc1ccc(S(=O)(=O)Nc2ccc(=O)n(Cc3ccc(Cl)c(Cl)c3)c2)cc1`, the z-score was 3.26 (inactive).

Turning to `COC(=O)c1sc2nc(-c3ccccc3)nc(N3CCN(C)CC3)c2c1C`, the z-score was -4.28 (active).

As for `CCN1CCc2c(sc(NC(=O)Nc3ccc(Cl)c(Cl)c3)c2C(N)=O)C1`, the z-score is 16 (inactive). `Cc1cc(NC(=O)C2CC(=O)OC2c2ccccc2)no1` (centres undefined): the z-score was -4.4 (active).

On to `Cc1ccc(N2C(=O)C3C(C(=O)c4ccccc4)=NN(c4ccccc4)C3C2=O)cc1` (centres undefined), for which the z-score was 3.17 (inactive).

Consider `CCCCn1c(=N)n(CCOc2ccc(C)cc2)c2ccccc21`, for which the z-score is -3.46 (active). Turning to `CN(C)c1ccc(/C=C(\C#N)C(=O)Nc2nc3c(s2)CCN(Cc2ccccc2)C3)cc1`, the z-score was 15.1 (inactive). For the compound `CC(=O)N1CCOCCOCCN(C(C)=O)CCOCC1`, the z-score is 2.13 (inactive). With `CCc1nnc(NC(=O)CSc2ccc(-c3cccs3)nn2)s1`, the z-score was 1.38 (inactive). Regarding `O=C(c1ccc2c(c1)OCO2)N1CCN(c2ccccn2)CC1`, the z-score is -5.54 (active). For `Cc1cccn2c(=O)c(/C=C3\SC(=S)NC3=O)c(NCCCN3CCOCC3)nc12`, the z-score is 5.45 (inactive). For `CCCC(=O)c1c(C)c2ccccc2n1C`, the z-score was 3.01 (inactive).

In the case of `CCCCN(CC)CCNC(=O)c1cc2c(C)nc3ccccc3c2o1`, the z-score is 0.65 (inactive). On to `CN(C)N(C)C(=O)C(O)(c1ccccc1)c1ccccc1`, for which the z-score was -3.03 (active). Turning to `NC(=S)n1[nH]c(-c2ccc([N+](=O)[O-])cc2)c(N=Nc2cccc(Cl)c2)c1=O`, the z-score was -3.23 (active). The figure for `Cc1ccc(SCCC(=O)N/N=C/c2ccncc2)cc1` is 1.59 (inactive); for `c1ccc(-c2nnc3sc(CN4CCc5ccccc54)cn23)cc1` it is -0.03 (inactive). Consider `Nc1cccc2c1C(=O)N(C(=O)c1cccc(S(=O)(=O)N3CCCC3)c1)C2=O`, for which the z-score was 3.15 (inactive). Turning to `NC(=O)CCN1CCN(CCOC2Cc3cc(Cl)ccc3Sc3ccccc32)CC1` (centres undefined), the z-score is -4.24 (active). Regarding `CCN1CC=C2C(C#N)=C(N)C(C#N)(C#N)[C@H](c3cccc(OC)c3OC)[C@H]2C1`, the z-score is 11.6 (inactive).

Take `CCOC(=O)COc1cccc2c(=O)n(CC(=O)NCCc3ccc(OC)c(OC)c3)ccc12`: the z-score is 3.56 (inactive). With `CC(C)CCN(C(=S)Nc1cccc(F)c1)C(C)c1cccs1` (centres undefined), the z-score is 4.77 (inactive). Take `CN1/C(=C\C=C(/C#N)C(=O)Nc2ccccc2F)C(C)(C)c2ccccc21`: the z-score was 7.42 (inactive). On to `CCCNC(=O)Cn1cnc2sc(C(=O)N3CCN(Cc4ccc5c(c4)OCO5)CC3)c(C)c2c1=O`, for which the z-score was 3.66 (inactive). On to `COc1ccc(NC(=O)CSc2nnc(-c3cccs3)n2C)cc1OC`, for which the z-score is 3.55 (inactive).

Take `N#Cc1ccc(-c2ccccc2)nc1SCC(=O)c1cccc(Cl)c1`: the z-score was 4.3 (inactive).

As to `CC(C)Sc1nc(SCC(=O)NCc2ccco2)c2c3c(sc2n1)COC(C)(C)C3`, the z-score is -3.28 (active). As to `COc1ccccc1NS(=O)(=O)c1cc([N+](=O)[O-])ccc1N/N=C/c1sc(N2CCOCC2)nc1-c1ccccc1`, the z-score is 4.89 (inactive). On to `N#Cc1c(NC(=O)CCCN2C(=O)c3ccccc3C2=O)oc(-c2ccccc2)c1-c1ccccc1`, for which the z-score was -0.48 (inactive). For `CC[n+]1c(/C=C/C=C/N(C(C)=O)c2ccccc2)sc2cc(OC)ccc21`, the z-score is 17.2 (inactive). In the case of `Cc1cc(C(=O)NCC(=O)OCC(=O)N2CCCCCC2)ccc1[N+](=O)[O-]`, the z-score is -3.78 (active). Turning to `C=CCN1C(=O)/C(=C\C=C2\N(C)c3ccccc3C2(C)C)SC1=S`, the z-score is 15.4 (inactive). As to `CCc1c(C)nc2ncnn2c1N1CCC(C(=O)N2CCN(c3ccc(F)cc3)CC2)CC1`, the z-score was -3.04 (active). Turning to `CCc1nc(C)cn1S(=O)(=O)c1cc(OC)c(C)cc1C`, the z-score was -4.29 (active). In the case of `COc1cc2nc(/C=C/c3ccc(N(C)C)cc3)sc2cc1SC`, the z-score is 15.9 (inactive).

Take `Cc1cc(S(=O)(=O)NC2CCCCC2)c(C)s1`: the z-score was 3.49 (inactive). Regarding `Cc1ccc(Nc2nc3c([nH]2)c(=O)n(C)c(=O)n3C)cc1`, the z-score was 3.32 (inactive). For the compound `O=C(COC(=O)c1ccco1)NCC1CCCO1` (centres undefined), the z-score was 3.04 (inactive). Turning to `FC(F)C(F)(F)C1=CC(c2ccccc2)=NCCN1`, the z-score is -3.16 (active). For the compound `O=C(Nc1ccc(-c2csc(Nc3cccc(C(F)(F)F)c3)n2)cc1)c1cccc(C(F)(F)F)c1`, the z-score is -4.02 (active). As to `O=C(/C=C/c1cn(CC(O)CN2CCCCCC2)c2ccccc12)c1cccs1` (centres undefined), the z-score is 5.06 (inactive). With `Cn1c(=O)n(C)c2cc(NC(=O)COc3ccc(Cl)cc3)ccc21`, the z-score is 3.02 (inactive).

Consider `CN(C)Cc1nc2ccccc2c(=O)n1Cc1nc(C(C)(C)C)cs1`, for which the z-score is -4 (active). As to `CCN(CC)c1ccc(/C=C(/C#N)c2nc3ccc(C)cc3[nH]2)c(OC(C)C)c1`, the z-score was 10.8 (inactive). For `Cc1ccccc1C(=O)Nc1cccc(NC(=O)Cn2cnc3c(=O)n(C)c(=O)n(C)c32)c1`, the z-score was -5.95 (active). For `CCN1CCC2(CC1)N=C(c1ccc(F)cc1)C(=S)N2`, the z-score was 4.47 (inactive).

For the compound `CCCS(=O)(=O)N1CCN(Cc2ccccc2[N+](=O)[O-])CC1`, the z-score is -3.06 (active). In the case of `O=c1ccnc(Nc2ccc3c(c2)OCCO3)[nH]1`, the z-score is 3.66 (inactive).

Turning to `Cn1c(=O)c(NCCO)c2c3c(cccc31)C(=O)c1ccccc1-2`, the z-score was 13.6 (inactive). On to `O=C(NCc1cccnc1)c1cnn2ccccc12`, for which the z-score is -7.96 (active).

With `N/C(=N\OC(=O)C1CCCCC1)c1cccc([N+](=O)[O-])c1`, the z-score is 3.01 (inactive). The figure for `Cc1sc2ncnc(NCCCn3ccnc3)c2c1C` is -3.16 (active); for `N#C/C(=C/c1ccc(N2CCCCC2)o1)C(=O)Nc1ccc(Cl)cc1` it is 17.2 (inactive). The figure for `CC1=C(C(=O)Nc2ccc(F)cc2)C(c2ccncc2)C2=C(CCCC2=O)N1` (centres undefined) is 1.21 (inactive); for `COc1ccc(-c2ccc(-c3nnc(Cc4ccc(OC)c(OC)c4)o3)cc2)cc1` it is -4.88 (active); for `Cc1ccccc1-n1ncc2c(SCC(=O)NCc3cccs3)ncnc21` it is 3.57 (inactive). As to `CC1CN(S(=O)(=O)c2ccc(C(=O)Nc3sc4c(c3C(N)=O)CCN(C)C4)cc2)CC(C)O1` (centres undefined), the z-score is 11 (inactive).

In the case of `O=c1oc2cc(O)ccc2cc1-c1nc2c(s1)CCc1ccccc1-2`, the z-score was 13.6 (inactive). `Clc1ccc2oc(-c3ccccn3)nc2c1`: the z-score was 3 (inactive). As to `CCOC(=O)CC1C(=O)NCCN1c1nc2c(C)cccn2c(=O)c1/C=C1\SC(=S)N(C(C)CC)C1=O` (centres undefined), the z-score was 9.72 (inactive). The figure for `Cc1cc(C)c(C#N)c(SCC2COc3ccccc3O2)n1` (centres undefined) is 3.48 (inactive).

Regarding `CCN(CC)CCN(Cc1cc2ccc(C)cc2[nH]c1=O)C(=O)NC1CCCCC1`, the z-score is -4.95 (active).

Turning to `O=C(Nc1ccc(S(=O)(=O)N2CCCCC2)cc1)c1ccncc1`, the z-score was -3.68 (active). The figure for `O=C(NC1=NCCS1)C1Cc2ccccc2CN1C(=O)c1ccccc1` (centres undefined) is 3.06 (inactive); for `NC(=NCc1ccc2c(c1)OCO2)NC(=O)c1ccccc1` it is -3.43 (active). Regarding `CCSc1ccc(C(=O)Nc2ccc(Br)cn2)cc1[N+](=O)[O-]`, the z-score was 1.11 (inactive). `CCn1c(Cn2nnc(-c3ccccc3)n2)nnc1SCC(=O)Nc1ccc(C(C)=O)cc1`: the z-score is 4.86 (inactive). The figure for `O=C(N=C1SCC(=O)N1c1ccccc1Cl)c1ccccc1` is 5.04 (inactive). As for `Cc1nc2ccccn2c1C(=O)NCc1ccc2c(c1)OCO2`, the z-score was -5.57 (active).

With `CCOC(=O)N1CCN(C(=O)CSc2ccc3nnc(CCNC(=O)c4ccc(OC)cc4)n3n2)CC1`, the z-score is 3.73 (inactive). `O=C(Nc1ccon1)c1cccc(S(=O)(=O)N2CCCCC2)c1`: the z-score is 3.46 (inactive). For `Cc1cccc(OCC2=N/C(=C\N(C)C)C(=O)O2)c1`, the z-score is 2.11 (inactive).

For the compound `COc1ccccc1CNC(=O)COC(=O)c1ccc(S(=O)(=O)N2CCCC2)cc1`, the z-score was -5.2 (active).

For `Cc1cccc2c(C(=O)N3CCN(C(=O)c4ccco4)CC3)cc(-c3cccc(Br)c3)nc12`, the z-score was -4.53 (active). For `COC(=O)c1cc(NC(=O)c2cccc(Cl)c2)c(=O)oc1/C=C/Nc1cc(C)cc(C)c1`, the z-score was 14.9 (inactive).
